Consider 1 sequence from paper PMC7862700, “An all-to-all approach to the identification of sequence-specific readers for epigenetic DNA modifications on cytosine”.

What all share (assay): DAPPL (digital affinity profiling via proximity ligation, sequencing); 10 mM Tris-HCl pH 7.5, 50 mM NaCl, 1 mM DTT, 4% glycerol, room temperature, 30 min; GST-TFs on glutathione beads, 16-mer random dsDNA library, 0.1% formaldehyde crosslink after washing; high values mean tight binding
Assay [1] deals with T1, FEV (Homo sapiens, UniProt Q99581 1-238).
T1 sequence: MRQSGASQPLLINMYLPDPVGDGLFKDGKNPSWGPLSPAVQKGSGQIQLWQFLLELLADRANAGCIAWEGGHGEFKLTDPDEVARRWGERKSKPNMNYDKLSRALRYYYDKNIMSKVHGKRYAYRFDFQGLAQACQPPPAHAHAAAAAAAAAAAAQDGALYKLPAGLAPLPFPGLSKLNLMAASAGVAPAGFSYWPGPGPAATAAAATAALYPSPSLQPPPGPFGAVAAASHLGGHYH
The following applies: protein: recombinant; tags: N-terminal GST; dsDNA, one strand shown. The method, boiled down:
(§1)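 A tag-only sample was pooled with DNA-barcoded human transcription factors that had been expressed in yeast as GST fusions and captured on glutathione beads. The pools were incubated for 30 min at room temperature with 200 nmole of a random double-stranded 16-mer DNA library in Tris/NaCl/DTT/glycerol buffer, then washed, crosslinked with 0.1% formaldehyde, proximity-ligated (BsaI/T4 ligase, 1 h, 37 °C), PCR-amplified and sequenced on an Illumina NextSeq500. Binding signal is each hexamer's read frequency for a factor divided by its frequency for the tag-only sample.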

Assay [2] has as its target ETV5 (Homo sapiens, UniProt P41161 1-510). The following applies: protein: recombinant; tags: N-terminal GST; dsDNA, one strand shown. An outline of the steps: as §1
The target in assay [3] is HSF1 (Homo sapiens, UniProt Q00613 1-529). The following applies: protein: recombinant; tags: N-terminal GST; chain copies: 3; dsDNA, one strand shown. The method, boiled down: as §1
The target in assay [4] is T2, SPIC (Homo sapiens, UniProt Q8N5J4 1-248).
T2 sequence: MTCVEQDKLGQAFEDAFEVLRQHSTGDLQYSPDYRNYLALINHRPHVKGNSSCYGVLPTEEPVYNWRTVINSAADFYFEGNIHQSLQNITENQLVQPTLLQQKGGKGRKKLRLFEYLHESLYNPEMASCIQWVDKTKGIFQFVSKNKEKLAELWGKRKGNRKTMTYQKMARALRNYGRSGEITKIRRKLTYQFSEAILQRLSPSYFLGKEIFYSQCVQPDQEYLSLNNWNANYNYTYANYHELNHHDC
The following applies: protein: recombinant; tags: N-terminal GST; dsDNA, one strand shown. An outline of the steps: as §1

In assay [5] the target is ELF4 (Homo sapiens, UniProt Q99607 1-663). The following applies: protein: recombinant; tags: N-terminal GST; dsDNA, one strand shown. An outline of the steps:
as §1

Assay [6] addresses T3, ELK4 (Homo sapiens, UniProt P28324-2 1-405).
T3 sequence: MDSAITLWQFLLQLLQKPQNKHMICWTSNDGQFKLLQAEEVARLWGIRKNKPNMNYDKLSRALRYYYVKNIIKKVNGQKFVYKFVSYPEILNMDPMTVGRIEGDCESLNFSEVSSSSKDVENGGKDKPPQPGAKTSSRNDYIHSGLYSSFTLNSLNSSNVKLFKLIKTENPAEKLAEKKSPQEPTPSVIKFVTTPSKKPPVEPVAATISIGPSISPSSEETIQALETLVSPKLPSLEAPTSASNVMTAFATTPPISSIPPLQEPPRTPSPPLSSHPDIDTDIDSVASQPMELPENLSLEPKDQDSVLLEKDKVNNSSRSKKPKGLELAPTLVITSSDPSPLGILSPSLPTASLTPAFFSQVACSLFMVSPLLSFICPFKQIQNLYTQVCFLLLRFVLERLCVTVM
The following applies: protein: recombinant; tags: N-terminal GST; dsDNA, one strand shown. The method, boiled down:
as §1

For assay [7], the target named is T4, ETV2 (Homo sapiens, UniProt O00321 1-342).
T4 sequence: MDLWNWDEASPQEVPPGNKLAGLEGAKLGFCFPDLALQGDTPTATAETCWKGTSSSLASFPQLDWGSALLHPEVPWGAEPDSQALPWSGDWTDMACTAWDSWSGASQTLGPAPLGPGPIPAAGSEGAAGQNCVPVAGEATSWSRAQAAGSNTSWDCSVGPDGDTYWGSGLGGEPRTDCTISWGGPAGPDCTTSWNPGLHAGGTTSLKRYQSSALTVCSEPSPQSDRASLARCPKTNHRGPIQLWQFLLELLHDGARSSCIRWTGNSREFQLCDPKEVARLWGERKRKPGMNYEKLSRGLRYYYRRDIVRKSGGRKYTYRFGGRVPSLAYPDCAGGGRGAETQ
The following applies: protein: recombinant; tags: N-terminal GST; dsDNA, one strand shown. The method, boiled down:
as §1

Assay [8] addresses T5, ELF3 (Homo sapiens, UniProt P78545 1-371).
T5 sequence: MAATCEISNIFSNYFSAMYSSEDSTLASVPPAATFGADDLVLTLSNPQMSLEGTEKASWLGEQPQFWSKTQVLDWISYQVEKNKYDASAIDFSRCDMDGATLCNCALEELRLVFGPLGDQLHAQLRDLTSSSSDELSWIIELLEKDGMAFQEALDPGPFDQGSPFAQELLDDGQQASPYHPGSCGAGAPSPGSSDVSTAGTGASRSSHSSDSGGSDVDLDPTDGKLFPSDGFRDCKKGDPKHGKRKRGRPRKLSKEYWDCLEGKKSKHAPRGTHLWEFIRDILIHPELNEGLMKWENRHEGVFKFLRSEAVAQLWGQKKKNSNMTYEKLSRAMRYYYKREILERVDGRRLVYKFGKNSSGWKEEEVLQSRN
The following applies: protein: recombinant; tags: N-terminal GST; dsDNA, one strand shown. An outline of the steps: as §1

Assay [9] has as its target CRX (Homo sapiens, UniProt O43186 1-299). The following applies: protein: recombinant; tags: N-terminal GST; dsDNA, one strand shown. An outline of the steps: as §1
For assay [10], the target named is ETV1 (Homo sapiens, UniProt P50549 1-477). The following applies: protein: recombinant; tags: N-terminal GST; dsDNA, one strand shown. An outline of the steps: as §1
In assay [11] the target is T6, ERF (Homo sapiens, UniProt P50548 1-548).
T6 sequence: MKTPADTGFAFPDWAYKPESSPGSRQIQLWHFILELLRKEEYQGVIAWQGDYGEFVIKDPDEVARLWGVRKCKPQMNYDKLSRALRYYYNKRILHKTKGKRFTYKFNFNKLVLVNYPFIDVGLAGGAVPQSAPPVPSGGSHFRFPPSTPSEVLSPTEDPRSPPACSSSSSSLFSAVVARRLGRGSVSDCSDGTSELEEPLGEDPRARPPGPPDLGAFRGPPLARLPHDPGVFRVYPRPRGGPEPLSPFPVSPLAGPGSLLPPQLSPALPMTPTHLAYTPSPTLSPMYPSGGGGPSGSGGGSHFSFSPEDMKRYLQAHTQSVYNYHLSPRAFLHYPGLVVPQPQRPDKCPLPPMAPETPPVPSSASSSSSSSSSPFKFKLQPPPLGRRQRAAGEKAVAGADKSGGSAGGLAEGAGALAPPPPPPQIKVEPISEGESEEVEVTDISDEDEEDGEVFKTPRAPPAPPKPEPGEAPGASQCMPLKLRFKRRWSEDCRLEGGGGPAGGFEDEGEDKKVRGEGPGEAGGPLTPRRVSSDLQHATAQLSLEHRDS
The following applies: protein: recombinant; tags: N-terminal GST; dsDNA, one strand shown. The method, boiled down:
as §1

In assay [12] the target is T7, ETV3L (Homo sapiens, UniProt Q6ZN32 1-361).
T7 sequence: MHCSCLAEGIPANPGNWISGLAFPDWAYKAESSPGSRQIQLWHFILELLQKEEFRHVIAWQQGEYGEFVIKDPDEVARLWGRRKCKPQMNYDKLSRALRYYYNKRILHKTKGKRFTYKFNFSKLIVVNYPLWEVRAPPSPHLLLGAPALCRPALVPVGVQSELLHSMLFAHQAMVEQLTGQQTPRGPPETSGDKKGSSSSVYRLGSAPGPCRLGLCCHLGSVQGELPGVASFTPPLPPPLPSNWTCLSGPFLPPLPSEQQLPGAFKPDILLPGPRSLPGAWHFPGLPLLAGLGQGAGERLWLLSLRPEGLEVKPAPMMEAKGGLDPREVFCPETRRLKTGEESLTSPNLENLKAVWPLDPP
The following applies: protein: recombinant; tags: N-terminal GST; dsDNA, one strand shown. The method, boiled down: as §1

The target of assay [13] is T8, ETS2 (Homo sapiens, UniProt P15036 1-469).
T8 sequence: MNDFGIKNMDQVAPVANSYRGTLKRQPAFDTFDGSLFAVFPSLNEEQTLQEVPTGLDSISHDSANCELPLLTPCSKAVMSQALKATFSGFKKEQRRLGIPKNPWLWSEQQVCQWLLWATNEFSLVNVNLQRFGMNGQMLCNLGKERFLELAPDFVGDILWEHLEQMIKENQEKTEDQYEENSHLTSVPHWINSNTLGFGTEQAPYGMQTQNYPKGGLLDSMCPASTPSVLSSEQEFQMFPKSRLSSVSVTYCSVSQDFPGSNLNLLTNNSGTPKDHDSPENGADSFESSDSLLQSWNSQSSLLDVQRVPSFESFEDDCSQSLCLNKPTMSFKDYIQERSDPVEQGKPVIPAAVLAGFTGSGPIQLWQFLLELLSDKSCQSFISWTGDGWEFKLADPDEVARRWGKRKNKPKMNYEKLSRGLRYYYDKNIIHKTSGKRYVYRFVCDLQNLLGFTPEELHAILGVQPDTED
The following applies: protein: recombinant; tags: N-terminal GST; dsDNA, one strand shown. An outline of the steps: as §1

The target in assay [14] is T9, SPDEF (Homo sapiens, UniProt O95238 1-335).
T9 sequence: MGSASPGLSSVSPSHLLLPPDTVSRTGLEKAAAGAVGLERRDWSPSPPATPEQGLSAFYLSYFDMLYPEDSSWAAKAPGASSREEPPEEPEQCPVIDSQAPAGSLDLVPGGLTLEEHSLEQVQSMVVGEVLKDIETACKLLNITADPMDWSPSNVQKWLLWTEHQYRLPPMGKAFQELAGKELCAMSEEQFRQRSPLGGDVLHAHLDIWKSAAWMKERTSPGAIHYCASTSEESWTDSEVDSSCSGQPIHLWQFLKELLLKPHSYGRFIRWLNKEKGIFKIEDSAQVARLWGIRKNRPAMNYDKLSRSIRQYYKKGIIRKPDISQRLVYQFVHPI
The following applies: protein: recombinant; tags: N-terminal GST; dsDNA, one strand shown. An outline of the steps: as §1

For assay [15], the target named is T10, ETV7 (Homo sapiens, UniProt Q9Y603 1-341).
T10 sequence: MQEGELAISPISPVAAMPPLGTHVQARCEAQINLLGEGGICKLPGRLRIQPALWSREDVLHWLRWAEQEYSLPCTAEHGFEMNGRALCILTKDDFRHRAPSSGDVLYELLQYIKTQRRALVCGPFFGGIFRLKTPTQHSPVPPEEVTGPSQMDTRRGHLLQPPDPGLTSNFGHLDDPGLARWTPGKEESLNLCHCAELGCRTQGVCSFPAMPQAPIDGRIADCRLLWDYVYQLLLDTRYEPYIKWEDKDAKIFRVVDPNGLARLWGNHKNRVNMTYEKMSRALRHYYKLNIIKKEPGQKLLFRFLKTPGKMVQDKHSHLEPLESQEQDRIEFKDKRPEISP
The following applies: protein: recombinant; tags: N-terminal GST; dsDNA, one strand shown. An outline of the steps: as §1

The target of assay [16] is T11, ELF5 (Homo sapiens, UniProt Q9UKW6-2 1-255).
T11 sequence: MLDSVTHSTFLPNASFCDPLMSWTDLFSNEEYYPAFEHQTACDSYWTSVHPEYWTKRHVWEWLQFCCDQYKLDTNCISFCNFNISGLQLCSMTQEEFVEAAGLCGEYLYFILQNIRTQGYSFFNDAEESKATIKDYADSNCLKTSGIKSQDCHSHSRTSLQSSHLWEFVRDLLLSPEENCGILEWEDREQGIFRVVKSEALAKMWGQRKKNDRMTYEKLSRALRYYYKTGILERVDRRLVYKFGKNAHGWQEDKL
The following applies: protein: recombinant; tags: N-terminal GST; dsDNA, one strand shown. An outline of the steps:
as §1

Assay [17] deals with T12, ETV3 (Homo sapiens, UniProt P41162-2 1-143).
T12 sequence: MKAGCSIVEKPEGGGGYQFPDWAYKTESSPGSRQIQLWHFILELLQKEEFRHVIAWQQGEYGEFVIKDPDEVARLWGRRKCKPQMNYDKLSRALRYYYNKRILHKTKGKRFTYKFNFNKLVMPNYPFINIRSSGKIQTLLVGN
The following applies: protein: recombinant; tags: N-terminal GST; dsDNA, one strand shown. The method, boiled down: as §1

Assay [18] deals with ETV6 (Homo sapiens, UniProt P41212 1-452). The following applies: protein: recombinant; tags: N-terminal GST; dsDNA, one strand shown. The method, boiled down:
as §1

Sequence of ELF4 (Q99607 whole entry): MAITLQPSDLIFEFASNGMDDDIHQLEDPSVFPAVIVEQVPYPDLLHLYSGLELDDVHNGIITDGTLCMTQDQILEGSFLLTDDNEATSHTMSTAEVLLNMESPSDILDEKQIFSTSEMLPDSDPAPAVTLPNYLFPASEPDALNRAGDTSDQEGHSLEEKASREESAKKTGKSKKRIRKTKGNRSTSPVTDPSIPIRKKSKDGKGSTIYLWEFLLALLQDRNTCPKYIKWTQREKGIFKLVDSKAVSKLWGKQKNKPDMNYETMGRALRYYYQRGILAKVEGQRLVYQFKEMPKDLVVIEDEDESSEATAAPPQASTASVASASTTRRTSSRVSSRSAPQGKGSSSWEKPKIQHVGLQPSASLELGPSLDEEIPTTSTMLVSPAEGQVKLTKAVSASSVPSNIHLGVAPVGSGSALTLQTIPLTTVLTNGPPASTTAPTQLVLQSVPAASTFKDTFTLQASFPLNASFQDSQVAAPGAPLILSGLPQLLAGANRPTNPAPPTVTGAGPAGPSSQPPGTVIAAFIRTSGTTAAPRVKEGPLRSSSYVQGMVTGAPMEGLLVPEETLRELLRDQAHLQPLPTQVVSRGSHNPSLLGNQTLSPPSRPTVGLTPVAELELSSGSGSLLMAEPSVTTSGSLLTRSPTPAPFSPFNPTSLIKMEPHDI
Sequence of ETV1 (P50549 whole entry): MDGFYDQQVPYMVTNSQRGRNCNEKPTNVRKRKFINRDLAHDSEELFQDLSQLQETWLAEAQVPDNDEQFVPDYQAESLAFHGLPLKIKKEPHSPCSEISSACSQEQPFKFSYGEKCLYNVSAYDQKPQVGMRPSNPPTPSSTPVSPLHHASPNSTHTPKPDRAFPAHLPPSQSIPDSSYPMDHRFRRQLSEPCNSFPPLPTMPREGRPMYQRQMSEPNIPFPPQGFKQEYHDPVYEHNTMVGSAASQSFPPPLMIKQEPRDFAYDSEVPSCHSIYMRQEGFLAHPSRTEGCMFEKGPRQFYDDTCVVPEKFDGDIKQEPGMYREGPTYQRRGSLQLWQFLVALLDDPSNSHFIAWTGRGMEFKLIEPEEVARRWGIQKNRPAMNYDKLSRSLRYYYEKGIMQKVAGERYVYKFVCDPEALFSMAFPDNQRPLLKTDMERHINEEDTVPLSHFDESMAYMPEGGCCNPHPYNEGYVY
Sequence of ETV6 (P41212 whole entry): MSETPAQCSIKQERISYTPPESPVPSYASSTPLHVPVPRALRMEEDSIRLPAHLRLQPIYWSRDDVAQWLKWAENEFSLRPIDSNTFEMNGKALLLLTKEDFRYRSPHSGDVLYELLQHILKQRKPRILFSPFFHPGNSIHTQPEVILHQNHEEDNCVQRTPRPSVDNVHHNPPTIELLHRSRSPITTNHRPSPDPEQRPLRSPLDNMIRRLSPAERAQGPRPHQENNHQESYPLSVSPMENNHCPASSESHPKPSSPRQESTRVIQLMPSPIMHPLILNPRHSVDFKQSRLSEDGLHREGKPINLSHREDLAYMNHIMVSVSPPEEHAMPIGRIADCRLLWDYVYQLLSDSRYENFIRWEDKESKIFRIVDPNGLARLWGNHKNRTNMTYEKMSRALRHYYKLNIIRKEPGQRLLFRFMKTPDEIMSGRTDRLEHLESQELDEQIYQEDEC
Sequence of CRX (O43186 whole entry): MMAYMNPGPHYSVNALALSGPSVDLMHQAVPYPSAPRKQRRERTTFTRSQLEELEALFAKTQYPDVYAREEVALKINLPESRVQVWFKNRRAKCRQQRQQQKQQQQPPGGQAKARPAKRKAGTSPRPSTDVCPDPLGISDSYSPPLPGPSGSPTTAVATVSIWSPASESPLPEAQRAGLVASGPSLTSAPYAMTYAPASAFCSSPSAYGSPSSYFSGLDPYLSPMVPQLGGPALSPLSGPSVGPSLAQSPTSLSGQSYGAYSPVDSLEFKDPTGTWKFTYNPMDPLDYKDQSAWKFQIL
Sequence of ETV5 (P41161 whole entry): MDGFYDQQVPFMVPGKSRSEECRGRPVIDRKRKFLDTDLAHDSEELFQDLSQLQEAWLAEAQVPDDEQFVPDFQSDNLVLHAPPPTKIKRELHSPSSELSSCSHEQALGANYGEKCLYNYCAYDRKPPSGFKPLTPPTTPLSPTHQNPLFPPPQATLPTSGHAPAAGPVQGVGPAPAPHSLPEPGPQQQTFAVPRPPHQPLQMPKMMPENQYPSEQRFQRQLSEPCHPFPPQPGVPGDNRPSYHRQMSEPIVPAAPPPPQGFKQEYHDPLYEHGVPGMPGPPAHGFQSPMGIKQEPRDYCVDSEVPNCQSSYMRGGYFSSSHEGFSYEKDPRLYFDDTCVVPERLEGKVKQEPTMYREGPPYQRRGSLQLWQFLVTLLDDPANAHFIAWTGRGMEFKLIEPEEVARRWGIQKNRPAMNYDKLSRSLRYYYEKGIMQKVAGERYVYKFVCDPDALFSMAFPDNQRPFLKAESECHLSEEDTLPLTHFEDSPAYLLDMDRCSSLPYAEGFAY
Sequence of HSF1 (Q00613 whole entry): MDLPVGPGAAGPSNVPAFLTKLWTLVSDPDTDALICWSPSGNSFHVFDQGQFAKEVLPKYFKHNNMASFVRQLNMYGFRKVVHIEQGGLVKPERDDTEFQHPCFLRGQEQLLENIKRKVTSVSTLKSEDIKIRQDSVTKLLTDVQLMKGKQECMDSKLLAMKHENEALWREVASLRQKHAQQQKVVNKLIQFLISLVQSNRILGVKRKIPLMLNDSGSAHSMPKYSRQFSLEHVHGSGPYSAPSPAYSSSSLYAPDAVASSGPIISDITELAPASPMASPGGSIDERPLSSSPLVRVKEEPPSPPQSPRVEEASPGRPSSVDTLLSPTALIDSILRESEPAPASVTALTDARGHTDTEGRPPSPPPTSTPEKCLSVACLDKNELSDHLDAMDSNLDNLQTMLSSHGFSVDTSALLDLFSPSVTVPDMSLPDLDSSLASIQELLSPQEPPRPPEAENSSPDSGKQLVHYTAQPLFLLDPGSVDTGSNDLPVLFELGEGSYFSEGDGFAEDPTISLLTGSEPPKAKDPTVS

On to GTTTAA, for which the binding signal in assay [1] is 1.11 fold enrichment (6-mer frequency, TF over GST control); in assay [2] it was 1.07 fold enrichment (6-mer frequency, TF over GST control); in assay [3], 1.28 fold enrichment (6-mer frequency, TF over GST control); in assay [4], 1.02 fold enrichment (6-mer frequency, TF over GST control); in assay [5] it was 1.1 fold enrichment (6-mer frequency, TF over GST control); in [6], 1.14 fold enrichment (6-mer frequency, TF over GST control). The binding signal in [7] was 1.23 fold enrichment (6-mer frequency, TF over GST control); in [8], 1.05 fold enrichment (6-mer frequency, TF over GST control); in [9], 1.79 fold enrichment (6-mer frequency, TF over GST control); in assay [10], 1.14 fold enrichment (6-mer frequency, TF over GST control); in assay [11], 1.21 fold enrichment (6-mer frequency, TF over GST control); in [12] it was 1.24 fold enrichment (6-mer frequency, TF over GST control). Further, the binding signal was 1.15 fold enrichment (6-mer frequency, TF over GST control) in assay [13]; 1.05 fold enrichment (6-mer frequency, TF over GST control) in assay [14]; 1.21 fold enrichment (6-mer frequency, TF over GST control) in [15]; 1.17 fold enrichment (6-mer frequency, TF over GST control) in assay [16]; 1.13 fold enrichment (6-mer frequency, TF over GST control) in assay [17]; 1.13 fold enrichment (6-mer frequency, TF over GST control) in [18].
